Among the data in PubChem BioAssay (Tox21) are outcome and Potency values, retold here.

Values joined by “and” are separate entries in the source; they are usually repeats but may differ in a detail not shown here. Identical values can stand only once. Inconclusive results are not listed. Active and inactive are the calls of the source. Unless noted, the call rests on the fitted dose curve; in most records, active means well fitted curve in the direction sought with a large enough effect in the repeat runs; inconclusive means weak or mixed curves; inactive means no such curve, though single readings can be large; an effect the other way counts as inactive or inconclusive.

Test [1] in a line: A CellTox Green Cytotoxicity Assay to monitor cytotoxicity in HepG2 cells - 8 hour (AID 1224890). Further: nearly all actives have a fitted effect of over 45% in size. An outline of the steps:
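HepG2, 600 cells/well premixed w/ CellTox Green; 5 h settle, 37 C/5% CO2; pintool cpd add (DMSO); 37 C, 40 h; fluorescence read at 0, 8, 16, 24, 32, 40 h.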

Test [2] is described as follows: qHTS assay to identify small molecule antagonists of the estrogen receptor alpha (ER-alpha) signaling pathway using the BG1 cell line in the presence of 0.1 nM 17-beta-estradiol - cell viability counter screen (AID 1259241). Further: nearly all actives have a fitted effect of over 40% in size. An outline of the steps: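 Cells were plated and left 24 hr, compounds in DMSO were pinned in, 17beta-estradiol was added to 0.1 nM final, and after 22 hr CellTiter-Fluor reagent was added for 30 min before fluorescence was read.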
(In qHTS, concentration-response curves come from the screen itself.)

Test [3] in a line: qHTS assay to identify small molecule antagonists of the androgen receptor (AR) signaling pathway using the MDA cell line in the presence of 0.5 nM R1881 - cell viability counter screen (AID 1259242). Further: nearly all actives have a fitted effect of over 45% in size. An outline of the steps: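 Live-cell protease fluorescence, CellTiter-Fluor, 30 min at 37C. Cells: MDA-kb2, 3,000/well, preincubated 5 hr. Compounds plus 0.5 nM R1881 final, 16 hr, 37C, 0% CO2.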

Test [4] in a line: qHTS assay to identify small molecule phospholipidosis (PLD) inducers (AID 1259344; active means well fitted curve in the direction sought with a large enough effect; an effect the other way counts as inactive or inconclusive). In short, it runs like this: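 Accumulated phospholipid, stained red by LipidTOX during 24 h compound treatment of HepG2 cells at 37 C, is quantified from images as pit number and intensity, normalised per cell using Hoechst-stained nuclei.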
The nature of test [5]: qHTS assay to identify small molecule HDAC inhibitors (AID 1259364).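 Further: wild-type HCT-116 cells with endogenous class I/II HDAC activity; top concentration of the series differs between compounds; nearly all actives have a fitted effect of over 45% in size.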 An outline of the steps: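 HCT-116 (wild type), 1,500 cells/well, overnight; compound 2 hr 37C 5% CO2; HDAC-Glo I/II reagent 30 min RT; luminescence readout.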
Test [6] in a line: qHTS assay to identify small molecule HDAC inhibitors - cell viability counter screen (AID 1259365). Further: series mostly up to about 92 µM; nearly all actives have a fitted effect of over 50% in size. In short, it runs like this: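 Counter screen in wild-type HCT-116 cells: compounds dissolved in DMSO are pin-transferred onto overnight-plated cells and left 2hr at 37C. ATP-based CellTiter-Glo luminescence then measures viable cells.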
Test [7] can be described thus: qHTS assay to identify small molecule agonists of the sonic hedgehog signaling (Shh) pathway - cell viability counter screen (AID 1259366). Further: nearly all actives have a fitted effect of over 50% in size. An outline of the steps:
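Cells are plated at 2,000 per well and left 4hr at 37C, 5% CO2 before compound addition. After 23hr of treatment, CellTiter-Fluor reagent is added for 1hr at 37C and fluorescence is measured.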

Test [8] is described as follows: qHTS assay to identify small molecule antagonists of the sonic hedgehog signaling (Shh) pathway - cell viability counter screen (AID 1259367). Further: nearly all actives have a fitted effect of over 55% in size. In short, it runs like this: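 CellTiter-Fluor signal in conditioned medium-stimulated 3T3 Gli1-Luc cells, 23 hr compound exposure, 37C.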
A short description of test [9]: qHTS assay to identify small molecule agonists of the sonic hedgehog signaling (Shh) pathway (AID 1259368; calls by dose curve;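 further: NIH/3T3-derived 3T3Gli1-Luc cells carrying a stable Gli1-driven firefly luciferase reporter; series mostly up to about 92 µM; nearly all actives have a fitted effect of over 15% in size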). In short, it runs like this: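 Read-out: firefly luciferase luminescence from a Gli1 response element reporter stably integrated in NIH/3T3-derived 3T3Gli1-Luc cells, measured 30 min at room temperature after reagent addition. Compound exposure lasted 24 hr at 37 C, 5% CO2.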

Test [10] in a line: qHTS assay to identify small molecule antagonists of the sonic hedgehog signaling (Shh) pathway (AID 1259369; calls by dose curve; further: nearly all actives have a fitted effect of over 45% in size; further: potency means the concentration at half of the fitted maximal effect). An outline of the steps:
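Luminescence readout: firefly Luc under Gli1 response element in 3T3Gli1-Luc cells (NIH/3T3 clone). Antagonist mode, stimulation by conditioned medium; compound exposure 24hr at 37 C, 5% CO2.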

For test [11], the target named is Estrogen receptor beta (Homo sapiens) (UniProt Q92731). Description: qHTS assay to identify small molecule agonists of the estrogen receptor beta (ER-beta) signaling pathway (AID 1259377; active means well fitted activation curve with a large enough effect in the signal ratio in the repeat runs, not every such curve was filed as active; the % refers to the signal ratio; further: potency means the concentration at half of the fitted maximal effect). An outline of the steps: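 Agonist mode cell assay in GripTite HEK293T cells expressing an ER-beta fusion that drives beta-lactamase from an Upstream Activator Sequence; 16 hr compound exposure at 37C, then 2 h LiveBLAzer B/G FRET substrate at room temperature, fluorescence read-out.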

Test [12] can be described thus: qHTS assay to identify small molecule agonists of the androgen receptor (AR) signaling pathway in the presence of an antagonist - cell viability counter screen (AID 1259379).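 Further: MDA-kb2 human breast cancer cells carrying an MMTV luciferase reporter; series mostly up to about 92 µM; nearly all actives have a fitted effect of over 25% in size.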 An outline of the steps:
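Viability counter screen: CellTiter-Fluor fluorescence, measured in the same wells as the luciferase read-out. MDA-kb2 cells, 3,000/well, with nilutamide at 3.0uM final and compounds at 15 concentrations, 16 hr at 37C, 0% CO2.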

The nature of test [13]: qHTS assay to identify small molecule antagonists of the estrogen receptor beta (ER-beta) signaling pathway - cell viability counter screen (AID 1259382).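 Further: HEK293T cells carrying ER-beta-UAS-bla reporter stimulated with estradiol; series mostly up to about 92 µM; nearly all actives have a fitted effect of over 55% in size.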 In short, it runs like this:
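Luminescent ATP read-out (CellTiter-Glo, 30 min, RT) taken in the same wells as the bla reporter assay. HEK293T ER-beta-UAS-bla cells in 2% charcoal-stripped FBS were exposed to compounds with 1nM E2 for 16 hr at 37C.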

Test [14] is described as follows: qHTS assay to identify small molecule agonists or antagonists of the thyroid stimulating hormone receptor (TSHR) signaling pathway - wild type cell line counter screen (AID 1259384; calls by dose curve). In short, it runs like this:
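Counter screen in untransfected Hek293: compounds (15-point titration, triplicate) plus phosphodiesterase inhibitor Ro20-1724 added after 18 h plating; 30 min RT. Intracellular cAMP via competitive d2/cryptate immunoassay, 1 h incubation.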

Test [15] has as its target Androgen receptor (Homo sapiens) (UniProt P10275). Briefly: qHTS assay to identify small molecule antagonists of the androgen receptor (AR) signaling pathway using the MDA cell line in the presence of 0.5 nM R1881 (AID 1259243). Further: nearly all actives have a fitted effect of over 50% in size. In short, it runs like this: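 MDA-kb2, MMTV-luc (AR/GR elements); 3,000 cells/well; cpd + 0.5 nM R1881 final; 16 hr 37C, 0% CO2; ONE-Glo 30 min RT; luminescence.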

Test [16] concerns the target Estrogen receptor beta (Homo sapiens) (UniProt Q92731). Description: qHTS assay to identify small molecule antagonists of the estrogen receptor beta (ER-beta) signaling pathway (AID 1259378; active means well fitted inhibition curve with a large enough effect in the signal ratio in the repeat runs, not every such curve was filed as active; the % refers to the signal ratio). In short, it runs like this:
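Antagonist mode: compounds added to beta-lactamase reporter HEK293T ER-beta-UAS cells stimulated with E2 (1nM final), 16 hr at 37C. LiveBLAzer B/G FRET substrate, 2 hours room temperature, fluorescence read-out.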

Test [17] is described as follows: qHTS assay to identify small molecule agonists of the estrogen receptor beta (ER-beta) signaling pathway - cell viability counter screen (AID 1259380). Further: nearly all actives have a fitted effect of over 30% in size. An outline of the steps: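 Luminescence read-out (CellTiter-Glo, 30 min, room temp) taken in the same wells as the beta-lactamase reporter assay; ER-beta-UAS-bla HEK293T cells exposed to DMSO-dissolved compounds for 16 hr at 37C in 2% charcoal-stripped FBS medium.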

Test [18] concerns the target Androgen receptor (Homo sapiens) (UniProt P10275). Description: qHTS assay to identify small molecule agonists of the androgen receptor (AR) signaling pathway in the presence of an antagonist (AID 1259381; calls by dose curve; further: nearly all actives have a fitted effect of over 15% in size). In short, it runs like this: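 Luciferase read-out (ONE-Glo, 30min room temperature) in MDA-kb2 MMTV-reporter cells; agonist mode run in presence of AR antagonist nilutamide, 3.0uM final. Compounds tested as 15-point series, 16hr exposure at 37C, 0% CO2.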

Test [19] addresses Estrogen receptor (Homo sapiens) (UniProt P03372). Description: qHTS assay to identify small molecule antagonists of the estrogen receptor alpha (ER-alpha) signaling pathway using the BG1 cell line in the presence of 0.1 nM 17-beta-estradiol (AID 1259244). Further: nearly all actives have a fitted effect of over 50% in size. In short, it runs like this: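 Luminescence after ONE-Glo (30 min, room temperature) measured ERE-luciferase activity in VM7Luc4E2 cells treated 22 h with compound and 0.1 nM final 17beta-estradiol as stimulator.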

The target is the same in test [20]. Briefly: qHTS assay to identify small molecule agonists of the estrogen receptor alpha (ER-alpha) signaling pathway in the presence of an antagonist (AID 1259383; calls by dose curve; further: top concentration of the series differs between compounds; nearly all actives have a fitted effect of over 15% in size). In short, it runs like this: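 Luciferase luminescence (ONE-Glo, 30min at room temperature) measured in VM7Luc4E2 cells after 22hr compound exposure at 15 concentrations, with 10.0nM ICI-182,780 final present; cells express endogenous ER-alpha and carry four EREs upstream of luciferase.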

Chain of Estrogen receptor beta (Homo sapiens) (Q92731 whole entry, looked up, the tested form may be a part): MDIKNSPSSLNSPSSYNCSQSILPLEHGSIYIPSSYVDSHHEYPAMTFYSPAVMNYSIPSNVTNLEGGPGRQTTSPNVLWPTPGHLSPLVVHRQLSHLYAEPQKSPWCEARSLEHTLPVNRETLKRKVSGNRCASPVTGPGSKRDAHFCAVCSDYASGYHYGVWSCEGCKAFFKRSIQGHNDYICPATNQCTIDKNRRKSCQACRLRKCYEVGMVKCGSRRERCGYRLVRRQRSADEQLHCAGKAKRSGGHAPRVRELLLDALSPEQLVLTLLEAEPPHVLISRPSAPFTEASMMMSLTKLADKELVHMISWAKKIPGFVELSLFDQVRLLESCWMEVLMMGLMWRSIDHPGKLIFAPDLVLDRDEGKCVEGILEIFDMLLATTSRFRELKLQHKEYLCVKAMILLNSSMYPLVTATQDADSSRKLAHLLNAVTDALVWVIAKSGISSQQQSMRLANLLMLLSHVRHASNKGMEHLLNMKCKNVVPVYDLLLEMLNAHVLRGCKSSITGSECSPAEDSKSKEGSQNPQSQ
Chain of Estrogen receptor (Homo sapiens) (P03372 whole entry, looked up): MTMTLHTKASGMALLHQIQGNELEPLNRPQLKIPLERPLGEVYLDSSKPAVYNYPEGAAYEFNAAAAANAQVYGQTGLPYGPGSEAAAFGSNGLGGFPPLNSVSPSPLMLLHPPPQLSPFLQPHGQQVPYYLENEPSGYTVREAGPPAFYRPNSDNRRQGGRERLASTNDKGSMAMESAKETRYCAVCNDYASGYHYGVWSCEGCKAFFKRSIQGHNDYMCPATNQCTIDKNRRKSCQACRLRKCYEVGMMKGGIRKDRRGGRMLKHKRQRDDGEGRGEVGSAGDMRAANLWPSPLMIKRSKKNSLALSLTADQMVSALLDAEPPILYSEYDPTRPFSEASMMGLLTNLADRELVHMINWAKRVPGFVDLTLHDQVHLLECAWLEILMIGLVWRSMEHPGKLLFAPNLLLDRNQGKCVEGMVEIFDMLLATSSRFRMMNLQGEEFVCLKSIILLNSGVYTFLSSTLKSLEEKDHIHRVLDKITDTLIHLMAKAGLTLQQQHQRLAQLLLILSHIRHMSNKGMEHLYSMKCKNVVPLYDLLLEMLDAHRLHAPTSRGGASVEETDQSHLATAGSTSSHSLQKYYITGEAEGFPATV
Chain of Androgen receptor (Homo sapiens) (P10275 whole entry, looked up): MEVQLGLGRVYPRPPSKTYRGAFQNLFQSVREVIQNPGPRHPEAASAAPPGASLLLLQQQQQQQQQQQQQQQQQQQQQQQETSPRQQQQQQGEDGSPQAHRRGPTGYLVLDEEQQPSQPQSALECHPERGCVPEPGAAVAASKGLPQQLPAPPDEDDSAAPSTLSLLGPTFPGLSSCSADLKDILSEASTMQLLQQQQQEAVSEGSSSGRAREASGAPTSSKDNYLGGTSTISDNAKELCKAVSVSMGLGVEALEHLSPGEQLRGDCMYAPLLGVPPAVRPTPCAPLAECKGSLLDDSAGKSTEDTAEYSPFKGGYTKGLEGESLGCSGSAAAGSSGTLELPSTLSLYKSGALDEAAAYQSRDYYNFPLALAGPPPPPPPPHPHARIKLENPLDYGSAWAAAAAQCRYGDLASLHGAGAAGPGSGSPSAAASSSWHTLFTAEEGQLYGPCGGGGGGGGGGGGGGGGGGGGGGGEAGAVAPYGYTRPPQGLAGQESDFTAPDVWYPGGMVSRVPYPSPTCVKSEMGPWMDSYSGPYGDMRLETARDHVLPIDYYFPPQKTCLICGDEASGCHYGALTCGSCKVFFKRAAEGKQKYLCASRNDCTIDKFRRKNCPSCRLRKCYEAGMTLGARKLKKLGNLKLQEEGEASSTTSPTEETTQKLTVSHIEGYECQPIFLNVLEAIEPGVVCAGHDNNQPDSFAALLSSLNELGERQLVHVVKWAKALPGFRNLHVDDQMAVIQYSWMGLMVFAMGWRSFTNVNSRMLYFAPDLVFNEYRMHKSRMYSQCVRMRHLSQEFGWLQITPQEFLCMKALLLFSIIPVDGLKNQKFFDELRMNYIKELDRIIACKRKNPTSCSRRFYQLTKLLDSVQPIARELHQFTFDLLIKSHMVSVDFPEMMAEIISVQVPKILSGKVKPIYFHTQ

Regarding `C[C@]12CC[C@@H]3c4ccc(O)cc4CC[C@H]3[C@@H]1C[C@@H](O)[C@@H]2O`, the outcome in test [1], in test [4], in [6], in [9], in test [13] and in test [14] was inactive. Also, the Potency entry in test [2], in test [3], in [5], in test [7], in test [8] and in test [12] was “inactive” each time. The Potency in test [10] was 13.7 µM (active) and 5.96 µM (active); in test [11] it was 4.3 nM (active) and 3 nM (active).

Consider `CCNc1ccccc1`, for which the call in test [1], in [6], in test [9], in test [13] and in [14] was inactive. The Potency entry in test [2], in test [3], in test [15], in test [5], in [7] and in [8] was “inactive” each time. Moreover, the Potency entry in test [11], in test [16], in test [12], in test [17] and in [18] was “inactive” throughout.

On to `c1ccc2c(c1)Cc1ccccc1-2`, for which the outcome in test [1], in [6], in test [9], in test [13] and in test [14] was inactive. The Potency entry in [2], in [3], in [19], in [5], in test [7] and in [8] was “inactive” each time. The Potency result in test [10], in test [11], in test [12] and in test [17] was “inactive” each time.

For the compound `CNC(=S)N(C)C`, the compound was classed as inactive in [1], in [6], in test [9] and in test [13]. In addition, the Potency entry in test [2], in test [3], in test [19], in test [5], in [7] and in test [8] was “inactive” in each case. Further, the Potency result in test [11], in [12], in test [17] and in test [20] was “inactive” throughout.

Turning to `O=C(O)c1ccc(C(=O)O)c(C(=O)O)c1`, the compound was called inactive in test [1], in test [6], in test [9], in test [13] and in test [14]. For the same compound, the Potency entry in [2], in test [3], in test [15], in test [19], in [5] and in test [7] was “inactive” throughout. In addition, the Potency result in test [8], in test [10], in [12], in test [17] and in test [18] was “inactive” each time.

Consider `COc1ccccc1OCC(O)CO` (stereo not given), for which the outcome in test [1], in test [4], in test [6], in [9], in test [13] and in test [14] was inactive. In addition, the Potency entry in [2], in test [3], in test [15], in test [5], in [7] and in test [8] was “inactive” throughout. For the same compound, the Potency result in test [10], in test [11], in test [12], in test [17] and in test [18] was “inactive” each time.

Turning to `CCNC(=S)NCC`, the call in test [1], in test [6], in test [9], in test [13] and in [14] was inactive. Also, the Potency entry in test [2], in test [3], in test [19], in [5], in [7] and in test [8] was “inactive” each time. In addition, the Potency entry in test [10], in [11], in test [16], in [12], in test [17] and in test [20] was “inactive” each time.

Take `CCCCCCC=O`: the compound was classed as inactive in [1], in [6], in [9], in test [13] and in test [14]. The Potency result in test [2], in test [3], in test [19], in [5], in test [7] and in test [8] was “inactive” throughout. Besides, the Potency entry in [12], in test [17] and in [20] was “inactive” in each case.

On to `CC(CCl)OP(=O)(OC(C)CCl)OC(C)CCl` (stereo not given), for which the outcome in test [1], in test [6], in [9], in test [13] and in test [14] was inactive. Moreover, the Potency result in test [2], in test [3], in [19], in [5], in test [7] and in test [8] was “inactive” in each case. The Potency entry in test [10], in test [11], in [16], in test [12], in test [17] and in test [20] was “inactive” each time.
